# Screening data (PubChem)
# Only some compounds are listed: those with a hit (about 1.8% of all), similar ones and a draw of the others.
# EWS-Fli block – EWS/Fli transcriptional activity inhibition; A673 NR0B1-luciferase reporter, viability-normalised; inhibition, % at 12.6 µM; hit rate 0.67% among 350,000; AID 651661;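 active = mean inhibition of at least 50% after viability correction, with every replicate also passing that limit; inconclusive = mean reaches 50% but only one of two replicates passes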;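 note: firefly luciferase signal divided by Alamar Blue viability fluorescence both relative to DMSO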
# LGR2 antag – blocks bursicon-induced cAMP signaling via Drosophila LGR2. HEK293 LGR2, CRE-luciferase, bursicon-stimulated, 4 h. hit rate 0.35% among 380,000. inhibition, % at 9.99 µM;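 active = drop in luminescence signal, shown as inhibition above about 50% in the replicate tests, limit read from the data, passing the limit was not always enough; inconclusive = probably only some replicates passing the limit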;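 note: agonist challenge used bursicon conditioned medium at about half maximal strength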
# PAX8 reporter – PAX8 transcriptional activity inhibition | RMG-I TPO-luciferase reporter, SteadyGlo, 24 h | inhibition, % at 12.6 µM | hit rate 1.2% among 360,000;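 active = mean replicate inhibition at least 60% with every replicate also reaching 60%; inconclusive = only one of the two criteria is met; inactive = mean below 60% and not all replicates reaching 60%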;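 note: luciferase light reporting Pax8 driven TPO promoter activity; plate controls were median of neutral control wells for no effect and mitoxantrone controls for full effect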
# CFTR F508del cor – CFTR F508del correction in bronchial cells | CFBE cells, YFP halide quenching; stimulated with forskolin plus potentiator P3; % fluorescence drop versus neutral controls | activity (quench increase), % at 7.58 µM | hit rate 0.36% among 350,000 | AID 720511;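 active = mean added fluorescence quench of at least 8% versus neutral control, with both replicates also reaching 8%; inconclusive = only one of the mean or replicate conditions met; inactive = mean below 8% and not both replicates reaching 8%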;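 note: cells transiently co-express mutant CFTR-F508del with the halide-sensitive YFP; corrector assay measuring rescue of mutant channel to the surface after 24 h compound exposure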
# * = called active by the depositor; ? = inconclusive; . = not tested or not shown.
SMILES,EWS-Fli block,LGR2 antag,PAX8 reporter,CFTR F508del cor
O=C(CN1C(=O)c2ccccc2S1(=O)=O)c1ccc(F)c(F)c1,35.1,64.6*,63.6*,-0.1
CC(C)(C)C(=O)Cn1ncc(Br)c(Br)c1=O,28.0,103.3*,31.7,-2.0
CCOc1ccc(C(=O)CSc2nnc(N)s2)cc1,.,.,-80.0,.
C[C@@H]1CN([C@H](C)CO)S(=O)(=O)c2ccc(-c3ccccc3)cc2O[C@H]1CN(C)Cc1ccccn1,72.7*,6.1,.,15.8*
O=c1[nH]c(/C=C/c2cccc3ccccc23)nc2ccccc12,-0.5,-70.7,8.4,1.8
CC(C)CC#Cc1ccc2c(c1)O[C@H](CN(C)S(=O)(=O)c1ccc(F)cc1)[C@H](C)CN([C@H](C)CO)S2(=O)=O,25.2,16.3,99.2*,4.5
COc1cc(Cl)nn(-c2ccccc2)c1=O,.,-9.1,-1.1,.
C[C@@H]1CN([C@@H](C)CO)C(=O)Cc2cc(NC(=O)Cc3cn(C)c4ccccc34)ccc2O[C@H]1CN(C)Cc1ccc(C(F)(F)F)cc1,16.9,8.8,71.0*,-1.9
O=C(CN1C(=O)c2cccc([N+](=O)[O-])c2C1=O)N1CCN(c2ccc(F)cc2)CC1,9.8,15.6,29.3,-0.1
O=C(C[C@@H]1C[C@H]2c3cc(NC(=O)CC4CC4)ccc3O[C@H]2[C@H](CO)O1)NCc1cccc(F)c1,-1.3,16.6,.,9.0*
O=C(CCl)N=c1sccn1Cc1ccccc1Cl,63.5*,-9.6,99.6*,-17.1
CCOC(=O)N1CCN(C(=O)c2ccc3oc(CCCc4ccccc4)nc3c2)CC1,.,-68.4,-208.2,-5.6
O=C(c1cnccn1)N1CC(=O)N2[C@@H](CO)[C@@H](c3ccc(-c4cccc(F)c4)cc3)[C@@H]2C1,-4.9,3.9,9.5,2.3
COc1ccccc1N1CCN(S(=O)(=O)CCNC(=O)CCc2ccccc2)CC1,1.7,.,6.4,3.9
COc1ccc(-c2cc3nc4n(c(=O)c3s2)CCC4)cc1,?,87.0*,.,-0.1
CCOc1ccc(NC(=O)c2cc(OC)nc3ccccc23)cc1,42.3,-17.2,33.1,11.3*
O=c1cc(O)c2sc(Nc3ccc(F)c(Cl)c3)nc2[nH]1,27.8,4.6,73.7*,0.4
CC(C)C[C@H](NC(=O)c1nc[nH]c1C(=O)N[C@@H](CC(C)C)C(=O)OC(C)(C)C)C(=O)OC(C)(C)C,24.2,-1.9,65.9*,-1.8
CC(=O)c1c(C)oc(C)c1CSCc1ccc(C(=O)O)o1,.,.,8.6,.
COc1cc(/C=C2\SC(=Nc3ccccc3OC)NC2=O)ccc1O,34.7,5.7,70.5*,-0.5
C[C@@H]1CCCCO[C@@H](CN(C)S(=O)(=O)c2ccc(F)cc2)[C@H](C)CN([C@H](C)CO)C(=O)c2cc(NS(=O)(=O)c3ccc(Cl)cc3)ccc2O1,16.2,14.0,86.2*,0.9
C[C@@H]1CN([C@H](C)CO)C(=O)c2cc(NC(=O)Nc3ccc(F)cc3)ccc2O[C@@H](C)CCCCO[C@@H]1CN(C)Cc1ccc(Cl)c(Cl)c1,-0.3,9.7,85.2*,-2.0
CON(C)C(=O)CC1(CN(Cc2ccccc2)C(=O)OC(C)(C)C)CCCCC1,26.8,23.8,-5.0,1.3
OC(c1ccccc1)(c1ccccc1)C1CCN(CCCOc2ccc(C(F)(F)F)cc2)CC1,17.7,107.0*,26.9,-1.7
COc1ccc(Nc2nc(N)nc(CCl)n2)cc1,44.4,-31.5,100.8*,-0.7
SMILES,EWS-Fli block,LGR2 antag,PAX8 reporter,CFTR F508del cor
CC(=O)Nc1ccc(-c2ccnc3c2CC(C(=O)NCc2ccco2)O3)cc1 (configuration not stated),62.3*,-9.9,?,3.1
Cc1n[nH]c(C)c1S(=O)(=O)N1CCCC(C(=O)NCc2ccc(F)cc2)C1 (configuration not stated),3.5,34.5,18.1,-1.9
CCN(CC)CCNC(=O)Cn1c(-c2ccccn2)nc2ccccc21,-6.8,-5.6,.,-1.9
COc1ccc(/C=N/NC(=O)c2ccn[nH]2)cc1COc1ccc(Cl)cc1,.,.,-0.2,.
O=C(COC(=O)c1ccc(NS(=O)(=O)c2ccc3c(c2)OCCO3)cc1)NC1CCS(=O)(=O)C1 (configuration not stated),7.5,-9.8,26.0,2.8
Cc1ccc(-c2c[n+](Cc3ccc(Cl)c(Cl)c3)c3n2CCC3)cc1,.,-2.8,79.7*,.
O=C(C[C@H]1C[C@@H]2c3cc(NC(=O)Nc4ccc(C(F)(F)F)cc4)ccc3O[C@@H]2[C@@H](CO)O1)NCc1ccc2c(c1)OCO2,29.3,9.5,65.1*,1.9
CC(C)(C)NC(=O)CSc1ncccc1-c1nc2ccccc2[nH]1,-35.2,2.0,15.2,1.2
O=C(NCc1ccccc1)c1cc(C2CCCN(C(=O)C3CC3)C2)on1 (configuration not stated),-31.2,-14.1,-13.7,2.0
O=C(c1ccccc1F)N1C[C@@H]2[C@H](c3ccccc31)[C@H](CO)N2C(=O)c1ccccc1,-10.0,-9.1,10.6,1.0
NC(=O)c1ccsc1NC(=O)c1ccc2c(c1)CCCC2,11.0,62.6*,-4.3,-0.7
CC(C)CNc1ncnc2c1ncn2[C@H]1CN(Cc2ccco2)C[C@@H](CO)O1,-9.5,-7.3,83.6*,1.3
CCC(=O)N1CC2(CCN(C(=O)CN3CCOCC3)CC2)c2c([nH]c3cc(OC)ccc23)[C@H]1CO,-6.1,-9.4,-14.7,-0.3
C=C(C)c1nc(Oc2ccccc2)nc(Oc2ccccc2)n1,42.1,20.4,97.3*,-6.3
O=C(c1cnccn1)N1CC[C@H]2[C@H](CO)Nc3ccc(-c4ccccc4)cc3[C@H]21,-5.9,-10.4,6.6,-0.3
CCC[C@H](CN[C@@H](CNC)[C@H](C)O)NCCc1ccc(OC)cc1,-6.6,-1.3,-10.5,-1.0
Cc1ccnc(NS(=O)(=O)c2ccc(NC(=O)c3snnc3C)cc2)n1,7.1,-1.1,-14.6,-2.1
O=C1N(CCS(=O)(=O)c2ccccc2)Cc2ccccc2C[C@@]12N=C(c1ccc(OCCCO)cc1)O[C@H]2c1ccccc1,5.8,.,94.4*,4.2
C[C@@H]1CN([C@H](C)CO)C(=O)Cc2cc(NC(=O)CCN3CCOCC3)ccc2O[C@H]1CN(C)Cc1ccc(C(=O)O)cc1,-1.7,-2.2,-2.0,0.3
COc1ccc(S(=O)(=O)Nc2ccc3c(c2)C(=O)N([C@H](C)CO)C[C@H](C)[C@@H](CN(C)Cc2ccc(Cl)c(Cl)c2)OCCCC[C@H](C)O3)cc1,16.7,-3.4,46.5,2.0
CC(=O)OC[C@]12CC[C@H]3[C@@](C)(CC[C@H]4C(C)(C)CCC[C@]34C)[C@@H]1CC(C1=CC(=O)OC1O)O2 (some centres not stated),55.7*,.,.,-4.2
Cc1cccc(CSC(Nc2ccc(F)cc2)=C(C#N)C#N)c1,.,?,51.3,.
C[C@@H]1CN([C@@H](C)CO)C(=O)c2c(c3ccccc3n2C)-c2ccccc2CO[C@@H]1CN(C)Cc1cccc(C(F)(F)F)c1,2.0,-9.0,55.8,4.3
